Bioassay records from PubChem BioAssay.
This is a sample that favours compounds with a hit; in the whole collection about 21% have one here.
Pf growth 96h: Primary qHTS for delayed death inhibitors of the malarial parasite plastid, 96 hour incubation; P. falciparum luciferase reporter growth, 96 h; Potency, µM (series often up to 28.7 µM), inactives show at the top dose activity change, negative = inhibition, usual class: inhibitors; actives 6.9% (n = 320,000); AID 504834, 2011; note: potency is the fitted concentration of half-maximal effect; % is set by controls: 0 for no effect and ±100 for the full control effect
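Two parasite generations (96 h, 37 C, 5% CO2) of compound exposure in infected erythrocytes (0.05% parasitemia, 2% hematocrit). Luciferase-reporter P. falciparum; decreased luminescence indicates inhibited growth, aimed at apicoplast-acting delayed death.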
Cycloheximide cs: Cycloheximide Counterscreen for Small Molecule Inhibitors of Shiga Toxin | cell reporter, cycloheximide protein synthesis inhibition counterscreen | max response, % | actives 12% (n = 300,000); in the data active = max response mostly above about 13%, no sharp cut-off; inactive = mostly below about 14%; note: read at 38.3 µM for the half of the compounds with a filed dose; 0% is about no effect
Shiga inhibitor: A qHTS for Small Molecule Inhibitors of Shiga Toxin; inhibition, % at 38.7 µM; actives 9.2% (n = 290,000); Vero cells, Shiga toxin protein synthesis inhibition reporter; AID 2315, 2010; in the data active = inhibition mostly above about 28%, no sharp cut-off; inactive = mostly below about 43%; note: 0% is about no effect
FBPA Giardia inh: qHTS Assay for Inhibitors of Fructose-1,6-bisphosphate Aldolase from Giardia Lamblia. A8B2U2. purified Giardia FBPA. Potency, µM (top dose mostly 59.6 µM), for inactives: top-dose activity, negative = inhibition, usual class: inhibitors. actives 0.71% (n = 290,000); note: potency is the fitted concentration of half-maximal effect; % is set by controls: 0 for no effect and ±100 for the full control effect; nearly all actives have a fitted effect of over 55% in size
Target sequence (A8B2U2 whole entry, looked up): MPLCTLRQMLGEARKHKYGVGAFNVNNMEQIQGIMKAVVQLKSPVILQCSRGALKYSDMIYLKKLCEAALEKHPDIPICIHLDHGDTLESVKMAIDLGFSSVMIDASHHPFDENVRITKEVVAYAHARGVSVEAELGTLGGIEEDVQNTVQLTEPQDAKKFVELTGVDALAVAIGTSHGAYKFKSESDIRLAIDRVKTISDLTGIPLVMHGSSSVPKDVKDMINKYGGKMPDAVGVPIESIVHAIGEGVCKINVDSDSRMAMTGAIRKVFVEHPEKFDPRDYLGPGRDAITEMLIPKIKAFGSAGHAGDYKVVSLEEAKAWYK
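Giardia FBPA (40 nM reagent) was preincubated 10 min at RT with compound (up to 57.5 uM final), then substrate plus GAPDH/TPI/NAD/arsenate coupling system with diaphorase/resazurin was added; resorufin fluorescence (525/598 nm) was read after 20 min.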
NS1 inh: qHTS Assay for Inhibitors of Influenza NS1 Protein Function | Potency, µM (highest dose often 46.1 µM), without a hit: at the top dose activity, positive = more growth | actives 0.4% (n = 270,000) | AID 2326, 2010; calls by dose curve; note: potency is the fitted concentration of half-maximal effect; actives are rising curves; nearly all actives have a fitted effect of over 50% in size
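Compounds were scored for reversing the slow growth caused by influenza A NS1 in S. cerevisiae, measured by optical density at 600 nm. Assay medium contained 2% galactose at pH 6.0; NS1-free yeast of the same strain were the positive control.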
Pf growth 48h: Primary qHTS for delayed death inhibitors of the malarial parasite plastid, 48 hour incubation; P. falciparum luciferase growth in erythrocytes, 48 h; actives 5.9% (n = 310,000); Potency, µM (top dose mostly 28.7 µM), for inactives: at the top dose activity change, negative = inhibition, hits mostly inhibitors; note: potency is the fitted concentration of half-maximal effect; % is set by controls: 0 for no effect and ±100 for the full control effect
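Luciferase-expressing P. falciparum in infected erythrocytes (2% hematocrit, 0.1% parasitemia final) in RPMI 1640/0.5% Albumax were exposed to compound for 48 hours at 37 C, 5% CO2; growth read as luminescence.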
Active calls of the source: *; i = inactive; ? = inconclusive; . = no result given; + = active, no number; ! = not active in a repeat; [ ] = dose if it differs, or a comment. Unless noted, calls come from the whole dose curve; as a rule, active = well fitted curve in the direction sought with a large enough effect; inconclusive = small, poorly fitted or top-dose-only effect, or another doubt; inactive = no such curve, though single readings can be large; an effect the other way counts as inactive or inconclusive.

SMILES | Pf growth 96h | Cycloheximide cs | Shiga inhibitor | FBPA Giardia inh | NS1 inh | Pf growth 48h
C=CCOC(Cn1ccnc1)c1ccc(Cl)cc1Cl (centres undefined) | 3.4µM* | . | . | . | . | 4.1µM*
COC(=O)C1=C(c2ccccc2OCc2ccccc2)C[C@@H]2CC[C@H]1N2C(=O)NCCOc1ccccc1 | ? | . | . | . | . | 12µM*
COC(=O)C1=C(c2ccc(F)cc2F)C[C@@H]2CC[C@H]1N2C(=O)NCCNC(C)=O | 34% | . | . | . | . | -9%
N#CCCSc1ccccc1NC(=O)c1cc(=O)c2ccccc2o1 | ? | 14 | -3 | 15% | -16% | 0%
Clc1ccc2c(NC3CCC(N4CCCCC4)CC3)ccnc2c1 (centres undefined) | . | . | . | . | 0% | .
COc1ccc(C(=O)C2CCCN(Cc3cc(Cl)ccc3O)C2)c(OC)c1 (centres undefined) | 16% | -1 | -10 | -25% | -26% | ?
CN(C)CCCN(C(=O)c1ccc([N+](=O)[O-])o1)c1nc2cc3c(cc2s1)OCO3 | -1% | 55* | 60* | ? | -22% | 4%
C[C@@H]1C=CCC(=O)OC[C@H](C)C(=O)OC[C@H]2O[C@H]1C=C[C@@H]2O | . | . | . | 2%[12.9 µM] | . | .
COc1ccc2cc(C(=O)NCc3ccccc3)c(=Nc3ccc(C(=O)O)cc3)oc2c1 | 0.41µM* | 13 | 23 | 1% | . | ?
Cc1ccc(NC(=O)C(=O)c2c[nH]c3ccccc23)cc1 | 20% | 33* | 47* | 8% | -8% | 69%
CCOc1cccc(C(=O)Nc2ccncc2)c1 | 48% | -1 | -2 | 3% | . | -1%[5.75 µM]
Nc1ccc(C(=O)Oc2ccc([N+](=O)[O-])cc2)cc1 | 21% | 51* | 105* | 6% | 4% | 59%
CCOc1ccc(OCCOC(=O)C2CCN(S(=O)(=O)c3ccc(C)c(C)c3)CC2)cc1 | 9% | . | . | . | . | -16%
Cc1oc2c(CN3CCCC(C)C3)c(O)ccc2c(=O)c1-c1ccccc1 (centres undefined) | 8.3µM* | 4 | -11 | -1% | -1% | 6.6µM*
COC(=O)C1(C)C=C(Nc2ccc(OC)cc2)C(=O)N1c1ccc(OC)cc1 (centres undefined) | . | . | . | -13% | . | .
COc1ccc(N2CCN(C(=O)COC(=O)CCOc3ccc(C)cc3)CC2)cc1 | 9% | . | . | . | . | 16%
COc1ccccc1-n1c(CNC(=O)c2ccco2)nnc1SCC(=O)Nc1nccs1 | 4% | -4 | -13 | -3% | -7% | .
Cc1ccc(NC(=O)Cn2cnc3cc([N+](=O)[O-])ccc3c2=O)c(Cl)c1 | -19% | 1 | -5 | -2% | 5% | ?
CC(=O)CCC(=O)N1CCCC(CNC(=O)c2ccc(-c3ccccc3)cc2)C1 (centres undefined) | ? | 21* | 42* | -8% | -4% | -17%
COc1cc(SC)ccc1C(=O)OCC(=O)NC(=O)NC(C)C | 60% | 17* | -7 | 6% | 2% | 9%
O=C(CC1CCCCC1)Nc1nc2ccccc2s1 | 3% | 33* | 59* | 2% | 1% | 81%
Cn1c2ccccc2c2ncn(CCC3=CCCCC3)c(=O)c21 | ? | 17* | 27 | -10% | -56% | ?
Cc1ccc(/C=N/N2C(=O)c3ccccc3NC2c2ccc(C)cc2)cc1 (centres undefined) | 67% | 82* | 96* | -13% | 4% | 117%
O=C(NCCCn1ccnc1)C1CCN(S(=O)(=O)c2ccc(F)cc2)CC1 | 2% | -10 | -9 | -8% | 2% | 4%
CC(OC(=O)Cn1cnc2ccccc2c1=O)C(=O)NCc1ccccc1 (centres undefined) | 20% | . | . | . | . | ?
SMILES | Pf growth 96h | Cycloheximide cs | Shiga inhibitor | FBPA Giardia inh | NS1 inh | Pf growth 48h
CC(=C/c1ccc(C(C)C)cc1)/C=N/NC(=O)c1ccncc1 | ? | 36* | 84* | -2% | 1% | 13µM*
CCCC(c1nnnn1Cc1ccco1)N1CCN(c2cc(Cl)ccc2C)CC1 (centres undefined) | 155% | 12 | 29 | 6% | -40% | 10µM*
COc1cccc(C(=O)O/N=C(\N)c2ccncc2)c1 | ? | 47* | 71* | 1% | -19% | -4%
CCCCc1ccc(NC(=S)NCCc2ccc(F)cc2)cc1 | 11% | 1 | 4 | -18% | . | -1%[5.75 µM]
OC(c1ccccc1)(c1ccccc1)C1CN2CCC1CC2 (centres undefined) | 12µM*! | -4 | 5 | -2% | 4% | ?
NS(=O)(=O)c1ccc(CCNC(=O)c2cc(-c3cc(Cl)ccc3O)n[nH]2)cc1 | -40% | -3 | -7 | -2% | -2% | ?
COC(=O)N/N=C/c1cn(Cc2ccccc2F)c2ccccc12 | 14% | 11 | 3 | 1% | 0% | -20%
c1ccc(CN2C3=NCCCN3c3ccccc32)cc1 | 52% | -2 | -8 | -27% | 2% | 8.3µM*
CNc1nc(-c2c(C)noc2C)nc2ccccc12 | . | . | . | 2% | . | .
CC(=O)Nc1ccc(Oc2ccc([N+](=O)[O-])cc2Cl)cc1 | -17%[5.75 µM] | 2 | -3 | 4% | . | 9%
O=C(Nc1ccccc1)C1=C[C@H](C2CC2)C[C@H](OCCCCO)O1 | 0% | 28* | 104* | -12% | -1% | 5%
CCc1c(C)c2ccc(O)c(CN3CCCC3)c2oc1=O | 12µM* | 4 | -6 | 7% | 1% | ?
COc1cc(OC)cc(C(=O)N/N=C\c2ccoc2)c1 | 16% | 9 | 12 | -11% | 5% | -2%
CCOc1ccccc1NC(=O)c1cc2ccccc2oc1=O | ? | 10 | 13 | 13% | -5% | 56%
N#CCCn1c(=O)c(-c2cccs2)nc2cnc(Oc3ccccc3)nc21 | . | . | . | -1% | . | .
O=[N+]([O-])c1ccc(Oc2cccc(Br)c2)c2ccncc12 | . | 3 | 21 | -27% | -55% | 12µM*
Cc1cc(NC(=O)c2cccc(S(=O)(=O)N3CCCC3)c2)no1 | -1% | -1 | -4 | 10% | -9% | 6%
N=C1C(c2nc(-c3ccc(Cl)cc3)cs2)=C(O)CN1NC(=O)c1ccc(O)cc1 | -19% | 23* | 25 | 0% | -4% | -29%
CCN1C(=O)C(CC(=O)Nc2ccc(OC)cc2)N(CCCN2CCN(c3ccc(OC)cc3)CC2)C1=S (centres undefined) | ? | 7 | 11 | -5% | . | ?
O=C(N/N=C/c1ccco1)c1[nH]ncc1Br | -3% | 43* | 120* | . | -4% | 5%
COc1ccc(Cl)cc1NC(=O)CSC1=NN2CCCC(=O)N=C2S1 | 11% | -3 | 2 | 2% | -21% | -28%
Clc1ccc(CO[C@@H](Cn2ccnc2)c2ccc(Cl)cc2Cl)cc1 | . | . | . | 2%[21.7 µM] | . | .
O=S(=O)(Nc1cccc(C(F)(F)F)c1)c1cnc[nH]1 | 10µM* | -1 | -6 | -7% | 1% | 12%
